Source: PubChem BioAssay
GDH-TPI inh: GDH-TPI coupling enzyme inhibitors, primary screen, artefact control for M. tuberculosis FBA inhibitor project, biochemical, absorbance, full deck | GDH-TPI coupled enzyme counterscreen, NADH absorbance | inhibition, % at 4.8 µM | 1.2% of 360,000 active; in the data active = inhibition above about 30%;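 note: 0% = DMSO wells and 100% = wells lacking the enzyme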
PrPC TRFRET: inhibitors of human cell surface prion protein PrPC, primary screen, cell-based, TR-FRET. Major prion protein (Homo sapiens), P04156. TR-FRET read-out. inhibition, % at 13.8 µM. 0.43% of 370,000 active. AID 720596, 2013; in the data active = inhibition above about 24%; note: 0% = median of the test wells and 100% = reference compound wells
BJeLR lethal: MLPCN primary cell-based screen for lethality selective to Ras in HRASV12 cells. BJeLR (HRASV12) viability, CellTiter-Glo ATP luminescence, 48 h. inhibition, % (concentration not given with the values). 0.17% of 300,000 active. AID 1554, 2009; in the data active = inhibition above about 50%
FBA Mtb inh: Mtb FBA enzyme inhibitors, primary screen, biochemical, fluorescence, strain H37Rv; purified M. tuberculosis FBA, fluorescence read-out; AID 588726, 2011; inhibition, % at 1 µM; 2.3% of 360,000 active; in the data active = inhibition above about 27%;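 note: 0% = vehicle and 100% = reference inhibitor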
Target sequence (P9WQA3 whole entry, looked up): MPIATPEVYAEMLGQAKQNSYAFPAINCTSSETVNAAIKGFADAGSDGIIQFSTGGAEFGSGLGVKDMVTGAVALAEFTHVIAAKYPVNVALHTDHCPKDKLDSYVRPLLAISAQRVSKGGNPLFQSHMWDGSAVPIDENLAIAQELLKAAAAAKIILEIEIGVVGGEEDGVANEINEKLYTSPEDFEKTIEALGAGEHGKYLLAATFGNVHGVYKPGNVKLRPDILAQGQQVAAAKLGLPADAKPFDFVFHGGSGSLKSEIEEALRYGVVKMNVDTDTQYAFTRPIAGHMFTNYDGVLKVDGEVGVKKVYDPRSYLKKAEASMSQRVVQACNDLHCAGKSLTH
RecA splice inh: Mtb RecA intein splicing inhibitors, primary screen, biochemical, fluorescence, HTS. Protein RecA (Mycobacterium tuberculosis (strain ATCC 25618 / H37Rv)), P9WHJ3. cell-free RecA intein splicing. inhibition, % (test concentration not listed). 0.75% of 290,000 active. AID 2221, 2009; in the data active = inhibition above about 30%;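 note: 0% = vehicle wells and 100% = reference inhibitor control wells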
The depositor's hits bear a star. Sampled rows, rich in hits. Any-hit rate of the full collection: about 4.2%.

Screening Cc1ccc2c(c1)-c1c(cnn1CC(=O)NCCc1ccc(O)cc1)CO2 returned PrPC TRFRET -3.5.
`CCN(CC)C(=O)CSc1nnc(-c2ccc(C(C)(C)C)cc2)n1-c1ccc(Cl)cc1` gave PrPC TRFRET 15.0.
For CCOC(=O)[C@]12CCCCC/C=C\1N(CCc1ccc(Cl)cc1)C(=O)[C@H]2CC(=O)NCc1ccc(OC)c(OC)c1 the results were PrPC TRFRET 7.9.
For Cc1ccc(-c2c(C#N)c(N)nc3c2CCCCC3)o1 the results were GDH-TPI inh 23.8, PrPC TRFRET -3.4, BJeLR lethal -1.9, FBA Mtb inh 11.7 and RecA splice inh -3.6.
Cc1cc2c(c(=O)o1)[C@@]1(C(=O)N(c3ccccc3)c3ccccc31)C1=C(CCCC1=O)O2 was read as PrPC TRFRET -2.4.
`COc1ccc(C2CC(c3ccccc3OC(C)=O)=NN2C(=O)/C=C/c2ccccc2)cc1` (stereo not given) gave GDH-TPI inh 17.7, PrPC TRFRET -7.7, BJeLR lethal 1.0, FBA Mtb inh -3.8 and RecA splice inh 0.6.
`CCN(CC)CCn1cnc2c([nH]c3cccc(OC)c32)c1=O` gave GDH-TPI inh -6.4, PrPC TRFRET -4.5, BJeLR lethal 3.7, FBA Mtb inh 103.4* and RecA splice inh -2.8.
Screening CCOc1cc(/C=C2/NC(=O)N(Cc3ccccc3F)C2=O)ccc1O returned GDH-TPI inh 40.4*, PrPC TRFRET -20.8, BJeLR lethal 5.6, FBA Mtb inh -1.6 and RecA splice inh -5.0.
Screening C=CCn1c(-c2cccs2)nc2nc3ccccc3nc21 returned GDH-TPI inh 24.8, PrPC TRFRET -30.6, BJeLR lethal 1.3, FBA Mtb inh active and RecA splice inh -1.8.
For Cc1cc(=O)oc2cc(OCC(=O)NCCCn3ccnc3)ccc12 the results were GDH-TPI inh 11.3, PrPC TRFRET 4.1, BJeLR lethal 6.2, FBA Mtb inh 17.3 and RecA splice inh -1.6.
For CC(COc1cccc(Cl)c1)CN1CCC(C(O)(c2ccccc2)c2ccccc2)CC1 (stereo not given) the results were PrPC TRFRET -1.8.
CCOC(=O)c1nc(Nc2ccc(C)cc2)c2ccccc2n1 was read as GDH-TPI inh 34.4*, PrPC TRFRET 3.8, BJeLR lethal -3.4, FBA Mtb inh -2.8 and RecA splice inh 1.4.
COc1ccc(C(=O)NCCCn2ccnc2)cc1[N+](=O)[O-] was read as GDH-TPI inh 32.3*, PrPC TRFRET -9.8, BJeLR lethal -1.8, FBA Mtb inh 4.9 and RecA splice inh 0.9.
Screening O=[N+]([O-])c1ccc2c(c1)nc1n2CCN(C2CCCCC2)C1 returned GDH-TPI inh -1.9, PrPC TRFRET -17.3, BJeLR lethal 0.0, FBA Mtb inh -2.9 and RecA splice inh 4.9.
`CN(C)CCCNC(=O)c1cc2c3ccccc3n(C)c2s1` gave GDH-TPI inh 17.9, PrPC TRFRET 4.7, BJeLR lethal -0.8, FBA Mtb inh 6.5 and RecA splice inh -1.2.
COc1cc2c(cc1OC)C(C1C(=O)CC(C)(C)CC1=O)N(C(=O)CCl)CC2 (stereo not given) was read as GDH-TPI inh 5.6, PrPC TRFRET -3.3, BJeLR lethal -6.6, FBA Mtb inh 25.2 and RecA splice inh -7.2.
`CCS(=O)(=O)c1nc(S(=O)(=O)c2ccc(C)cc2)c(N2CCCC2)s1` gave GDH-TPI inh 34.0*, PrPC TRFRET -3.6, BJeLR lethal 0.3, FBA Mtb inh -0.3 and RecA splice inh -9.2.
For CCC(C)[C@H](NC(=O)[C@H](Cc1ccccc1)NC(=O)OC(C)(C)C)C(=O)NCc1ccccc1Br (stereo not given in full) the results were PrPC TRFRET -7.6.
N#Cc1c(N)c(C(=O)c2ccc(Br)cc2)n2c1CCC2 was read as GDH-TPI inh 31.1*, PrPC TRFRET 4.1, BJeLR lethal 13.7, FBA Mtb inh 0.7 and RecA splice inh 1.5.
`CC12CN3CCN(CC(C3)/C1=N\N=C1/C3CN4CCN(C3)CC1(C)C4)C2` gave GDH-TPI inh 5.8, PrPC TRFRET 1.5, BJeLR lethal 0.4, FBA Mtb inh 113.3* and RecA splice inh -0.2.
COc1cc2c(cc1OC)[C@](C)(c1ccccc1)C[C@@H]2NCC=C(C)C was read as PrPC TRFRET 2.7.
`COc1ccc(-c2nnc(-c3ccc(F)cc3)o2)cc1` gave GDH-TPI inh 6.7, PrPC TRFRET -4.3, BJeLR lethal 5.4, FBA Mtb inh 16.8 and RecA splice inh 0.6.
Cc1ccc(-c2cc(-c3ccccc3)[nH]c(=S)c2C#N)cc1 was read as GDH-TPI inh -0.9, PrPC TRFRET 7.7, BJeLR lethal 2.5, FBA Mtb inh 1.2 and RecA splice inh 9.2.
Nc1nc2ccc(-c3nc4ccccc4o3)cc2s1 was read as GDH-TPI inh 40.6*, PrPC TRFRET 10.0, BJeLR lethal -1.6, FBA Mtb inh active and RecA splice inh 4.8.
Cc1occc1C(=O)N/N=C/c1ccc2c(c1)OCO2 was read as GDH-TPI inh 46.5*, PrPC TRFRET 5.3, BJeLR lethal 63.9*, FBA Mtb inh 2.6 and RecA splice inh 4.9.
For NS(=O)(=O)c1ccc(CNS(=O)(=O)c2ccc3ccccc3c2)cc1 the results were GDH-TPI inh -2.8, PrPC TRFRET -1.3, BJeLR lethal -5.6, FBA Mtb inh 1.4 and RecA splice inh 0.5.
O=C(C=Cc1ccccc1)c1c[nH]c2ccccc2c1=O was read as GDH-TPI inh 37.7*, PrPC TRFRET 1.2 and FBA Mtb inh -1.8.
`Cc1cc(C)c2nc(-c3ccccn3)cc(C(=O)Nc3ccc(S(=O)(=O)Nc4cc(C)on4)cc3)c2c1` gave GDH-TPI inh 19.1, PrPC TRFRET -6.5, BJeLR lethal -3.7, FBA Mtb inh 5.2 and RecA splice inh 0.4.
`C=Cc1ccc(C(=O)Nc2nnc(-c3cccnc3)s2)cc1` gave PrPC TRFRET 0.5.
For O=C(O)c1cccc(-c2ccc(/C=N/n3cnnc3)o2)c1 the results were GDH-TPI inh 34.6*, PrPC TRFRET -11.7, BJeLR lethal -1.1, FBA Mtb inh 19.1 and RecA splice inh -4.1.
Screening CN1C/C(=C/c2ccncc2)C(=O)/C(=C/c2ccncc2)C1 returned GDH-TPI inh -3.7, PrPC TRFRET -12.7, BJeLR lethal 71.8* and FBA Mtb inh -0.7.
For NC(=O)c1ccsc1NC(=O)COC(=O)c1ccccc1F the results were GDH-TPI inh 1.4, PrPC TRFRET -4.8 and FBA Mtb inh 2.0.
`CC(=O)c1ccc(NC(=O)CN2C(=O)/C(=C/C=C/c3ccccc3)SC2=S)cc1` gave GDH-TPI inh 13.3, PrPC TRFRET -5.5, BJeLR lethal -1.3, FBA Mtb inh -3.6 and RecA splice inh -0.1.
For CN1CCCCC(NC(=O)c2cccs2)C1=O (stereo not given) the results were PrPC TRFRET -8.3.
Cc1cc(Cl)n2c(nc3cc(F)c(F)cc32)c1C#N was read as GDH-TPI inh -2.2, PrPC TRFRET -7.6, BJeLR lethal 127.6*, FBA Mtb inh 16.2 and RecA splice inh 20.2.
For Nc1nc(NCc2ccco2)nc(NCCO)c1[N+](=O)[O-] the results were GDH-TPI inh 31.7*, PrPC TRFRET -6.8, BJeLR lethal -2.2, FBA Mtb inh -4.8 and RecA splice inh -0.4.
